PubChem BioAssay AID1220 (Sanford-Burnham Center for Chemical Genomics, 2008)
The whole screen tested about 190,000 compounds, of which about 1,300 (0.68%) were called active. The sample holds actives, similar compounds and a random draw of the others, so the mix is not that of the screen. A number with no mark means an inactive call. Rule as the data show it: active = inhibition above about 50%; inactive = the rest.

Target: Mannose-6-phosphate isomerase (Homo sapiens) (UniProt P34949)
Test: MPI inhibition at elevated mannose 6-phosphate – biochemical, fluorescence intensity, high mannose 6-phosphate, primary screen (AID 1220)
Settings: recombinant PMI enzyme, coupled fluorescence intensity; at 20 µM; hits give high values

Chain of Mannose-6-phosphate isomerase (Homo sapiens) (P34949 whole entry, looked up): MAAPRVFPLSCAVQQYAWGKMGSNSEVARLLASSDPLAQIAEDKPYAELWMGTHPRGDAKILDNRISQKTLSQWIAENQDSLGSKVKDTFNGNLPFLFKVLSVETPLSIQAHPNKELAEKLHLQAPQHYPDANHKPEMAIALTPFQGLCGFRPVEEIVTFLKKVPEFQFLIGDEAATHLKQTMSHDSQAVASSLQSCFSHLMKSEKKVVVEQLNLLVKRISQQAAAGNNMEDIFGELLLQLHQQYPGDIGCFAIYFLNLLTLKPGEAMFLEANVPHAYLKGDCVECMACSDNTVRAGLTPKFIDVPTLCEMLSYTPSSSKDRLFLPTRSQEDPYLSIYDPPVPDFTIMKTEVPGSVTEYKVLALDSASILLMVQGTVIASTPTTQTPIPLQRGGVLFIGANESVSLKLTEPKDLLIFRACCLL

In order of falling inhibition:
1. CCCCCCn1c(=O)[nH]c2nc3cc(N)c(C)cc3nc2c1=O  49.7%
2. O=C(Nc1cccc(S(=O)(=O)Nc2ccccc2F)c1)c1ccc2ccccc2n1  44.1%
3. CCOC(=O)c1cnc2ccc(OCC)cc2c1NCc1ccccc1  43.5%
4. CCOC(=O)c1c(-c2cccc([N+](=O)[O-])c2)csc1NC(=O)C1CC1  40.4%
5. CCCC(=O)Nc1nc(C)c(-c2csc(Nc3ccc(Cl)cc3)n2)s1  38.4%
6. CCOC(=O)c1c(CC(C)C)csc1N  34.4%
7. Cc1ccccc1N=Nc1ccc(O)c2ncccc12  31.3%
8. C[C@]12CC[C@@H]3c4cc(O)c(O)cc4CC[C@H]3[C@@H]1CC[C@@H]2O  27.9%
9. CCOC(=O)c1cnc2ccc(OC)cc2c1NCc1ccccc1  27.2%
10. C=CCn1c(SCC(=O)Nc2ccc3c(c2)OCO3)nnc1-c1ccccc1  25.6%
11. O=C1CCCC/C1=C\Nc1ccc(O)cc1  25%
12. O=C1CC(N2CCN(c3ccc(F)cc3)CC2)C(=O)N1c1ccc2c(c1)OCO2 (stereo not drawn)  24.1%
13. CCCCCCn1c(=O)[nH]c2nc3cc(N)ccc3nc2c1=O  24%
14. CCOC(=O)c1c(-c2cccc([N+](=O)[O-])c2)csc1NC(=O)C1CCCCC1  24%
15. CCOC(=O)c1c(-c2ccncc2)csc1N  23.1%
16. CCOC(=O)c1c(-c2ccc(C)o2)csc1NC(=O)CN1CCCCC1  20.2%
17. CCOc1ccc(-c2csc(N)c2C(=O)OC)cc1  19.4%
18. CCNC(=S)N1CCN(C(c2ccccc2)c2ccccc2)CC1  18.7%
19. COc1ccc(O)c(CNc2ccccc2F)c1  17.2%
20. CCOC(=O)c1c(-c2ccc(C)o2)csc1NC(=O)COC(=O)c1cccs1  16.6%
21. CC1(C)Oc2ccc3ccc(=O)oc3c2/C(=C/Nc2ccc(O)cc2)C1=O  14.8%
22. Cc1ccc(-n2ncc(C#N)c2/N=C/N2CCOCC2)cc1  14.1%
23. O=C(Cn1cc(C(F)(F)F)cc(Cl)c1=O)Nc1cc(Cl)cc(Cl)c1  13.7%
24. COc1ccc(NC(=O)C2CCN(C(=O)NCc3ccccc3)CC2)cc1  13%
25. O=C(/C=C/c1ccc2c(c1)OCO2)NCCSCc1ccc(Cl)cc1Cl  12.8%
26. CCOC(=O)CC(NS(=O)(=O)c1ccc(OC)c(C)c1)c1cccc([N+](=O)[O-])c1 (stereo not drawn)  12.1%
27. CCOC(=O)c1ccc(Cn2cnc3ccccc3c2=O)cc1  11.7%
28. CCOc1ccc(S(=O)(=O)n2cc(F)c(=O)[nH]c2=O)cc1  11.2%
29. C=CCn1c(COc2ccccc2F)nnc1SCCN1C(=O)c2ccccc2C1=O  10.7%
30. O=C(Cc1ccc(Cl)cc1)Nc1cccc(S(=O)(=O)Nc2ccccc2F)c1  10.4%
31. Cn1c(CN2CCCCC2)nc2cc(NC(=O)c3ccc(F)cc3)ccc21  10.4%
32. Cc1ccc2nsnc2c1S(=O)(=O)N(Cc1cc2cccc(C)c2[nH]c1=O)CC1CCCO1 (stereo not drawn)  10.3%
33. COCC(=O)Nc1nnc(CCc2ccccc2)s1  9.8%
34. CCOC(=O)c1c(-c2ccco2)csc1NC(=O)CSc1nnc(N)s1  9.8%
35. O/N=C1/CCSc2ccccc21  9.7%
36. Nc1nc2n(n1)C(=O)CC(c1ccccc1[N+](=O)[O-])N2 (stereo not drawn)  9.2%
37. O=[N+]([O-])c1ccc(O)c2ncccc12  9%
38. Cc1ccc(NC(=O)C2CCCN2C(=O)NC2CCCCC2)cc1 (stereo not drawn)  7.7%
39. Cc1nnc(SCC(=O)c2ccc(C(C)C)cc2)s1  7.2%
40. COCCNC(=O)NC(=O)CN1CCCc2ccccc21  6.7%
41. COc1ccc(NC(=O)c2cc3c(=O)n4ccccc4nc3n2C)c(OC)c1  6.3%
42. O=C(c1ccncc1)N(c1ccc2oc3c(c2c1)CCCC3)S(=O)(=O)c1cccc([N+](=O)[O-])c1  6%
43. O=C(NCC(=O)N1CCN(S(=O)(=O)c2cccs2)CC1)c1ccc(Cl)cc1  5.3%
44. COc1ccc(C(=O)NC(C)c2nnc(SCC(=O)Nc3nc4ccccc4s3)n2C)cc1 (stereo not drawn)  4.8%
45. Cc1ccc2nc(-c3cccnc3)c(Nc3ccccc3C)n2c1  4.7%
46. CSc1cccc(NC(=S)N(CCCN2CCCC(C)C2)Cc2cccs2)c1 (stereo not drawn)  4.6%
47. CC1(C)CC(=O)C2=C(C1)OC(N)=C(C#N)C21CCN(C(=O)OCc2ccccc2)CC1  4.4%
48. CC(C)c1ccc(C(=O)CSc2n[nH]c(-c3ccncc3)n2)cc1  4.3%
49. CCOC(=O)c1ccc(S(=O)(=O)N2CCN(S(=O)(=O)CC)CC2)cc1  4.2%
50. S=C(NCCN1CCOCC1)N/N=C/c1ccccc1  3.7%
51. CCOC(=O)c1c(-c2ccc(C)s2)csc1NC(=O)c1ccco1  3.5%
52. CCOC(=O)C1=C(c2ccccc2)NC(SC)=C(C#N)C1c1cccnc1 (stereo not drawn)  3.3%
53. COC(=O)c1cccc(C(=O)Nc2ccc(F)cc2)n1  2.8%
54. CCCCC(=O)NC1(C(F)(F)F)C(=O)N(Cc2ccco2)C(C)=C1C(=O)OC (stereo not drawn)  2.6%
55. CC(C)(C)NCC(O)COc1ccccc1C(C)(C)C (stereo not drawn)  2.5%
56. Oc1c(Br)cc2oc3c(c2c1CNCc1ccccc1)CCCC3  2.3%
57. C=CCn1c(C(C)NC(=O)c2ccccc2C)n[nH]c1=S (stereo not drawn)  2.2%
58. COCCOC(=O)C1=C(C)N=C2SCCC(=O)N2C1c1cccc(Br)c1 (stereo not drawn)  1.8%
59. NC(=O)C1(N2CCCCC2)CCN(Cc2ccc(F)cc2)CC1  1.7%
60. Cc1c(NC(=S)NC(NC(=O)C(C)C)C(Cl)(Cl)Cl)c(=O)n(-c2ccccc2)n1C (stereo not drawn)  1.4%
61. CC(=O)Nc1ccc(S(=O)(=O)NNC(=O)COc2cccc3ccccc23)cc1  1.3%
62. Cc1ccc(S(=O)(=O)N(C(=O)c2ccncc2)c2ccc3oc4c(c3c2)CCCC4)cc1[N+](=O)[O-]  1.1%
63. OCC[C@@H]1C[C@@H](O)[C@H](O)[C@]2(CCCCO2)O1  0.7%
64. Cc1ccc2c(c1)N(CC(=O)N1CCN(c3nc4ccccc4s3)CC1)C(=O)C(C)O2 (stereo not drawn)  0.6%
65. CC1(C)OC(C)(C)/C(=C/Nc2ccccc2)C1=O  0.4%
66. O=C(N/N=C/c1cccc([N+](=O)[O-])c1)c1ccc(COc2ccccc2-c2ccccc2)cc1  0.3%
67. Cc1cc2nc(-c3ccc(SCC(=O)Nc4nccs4)nc3)[nH]c2cc1C  -0.3%
68. Cc1ccc(N/C=C2\CCCCC2=O)c(C)c1  -0.6%
69. CN(Cc1ccc(F)cc1)C(=O)CCc1nnc(-c2ccccc2)o1  -0.8%
70. O=C(Cc1ccccc1F)Nc1cccc2cccnc12  -1.1%
71. COCCn1c(C)cc(C(=O)CSc2nc3ccccc3o2)c1C  -1.7%
72. O=C1CC(N2CCN(c3ccccc3)CC2)C(=O)N1c1ccc2c(c1)OCO2 (stereo not drawn)  -2%
73. COc1ccccc1OCc1ccc(C(=O)OCC2CCCO2)o1 (stereo not drawn)  -2%
74. O=C1CCCC(O)=C1C=NCc1ccccc1  -2.2%
75. COC(=O)c1oc2ccc(OC)cc2c1N  -2.9%
76. CCOC(=O)c1c(-c2ccc(C)s2)csc1NC(=O)c1cccs1  -3.8%
77. FC(F)(F)c1cc(-c2cccs2)nc2nc(N3CCOCC3)sc12  -4.4%
78. COc1ccc(C(=O)O/N=C(/C)c2cccs2)cc1  -4.4%
79. CCCOc1ccc(S(=O)(=O)n2cc(Br)c(=O)[nH]c2=O)cc1  -4.8%
80. COC(=O)/C=c1/s/c(=C(\C#N)C(=O)NCc2ccco2)n(-c2ccccc2)c1=O  -5.5%
81. C[C@]12CC[C@@H]3c4ccc(O)cc4CC[C@H]3[C@@H]1CC[C@@H]2O  -6.7%
82. CN(C)C(=O)c1cn(-c2ccccc2)nc1-c1cccs1  -7.1%
83. CCOC(=O)C1CCN(C(=O)CSc2nccc(C)n2)CC1  -8.5%
84. COC(=O)C1=C(C)N(c2ccc(OC)c(OC)c2)C(=O)C1  -12.5%
85. Oc1ccc(/C=N/NC(=S)NCCN2CCOCC2)c(O)c1  -21.6%

`Oc1ccc(CNc2ccccc2F)c2cccnc12` was tested, and the inhibition was 73.8% (active).
`CCCCn1c(=O)[nH]c2nc3cc(N)ccc3nc2c1=O` was tested, and the inhibition was 52.5% (active).
With `CCOC(=O)c1cnc2ccc(OCC)cc2c1NCc1cccnc1` the inhibition was 62.8% (active).
For `O=[N+]([O-])c1cc2oc3c(c2c(C=NCc2ccccc2)c1O)CCCC3`, the inhibition was 50.7% (active).
With `O=[N+]([O-])c1cc2oc3c(c2c(C=NCc2ccncc2)c1O)CCCC3` the inhibition was 52.5% (active).
For `CC1(C)OC(C)(C)/C(=C/Nc2ccc(O)cc2)C1=O`, the inhibition was 52.5% (active).
In the case of `O=C1CC(N2CCN(c3ccc(O)cc3)CC2)C(=O)N1c1ccc2c(c1)OCO2` (stereo not drawn), the inhibition is reported as 60.4% (active).
In the case of `CCOC(=O)c1c(-c2ccco2)csc1N`, the inhibition is reported as 57.9% (active).
With `CCOC(=O)c1c(-c2ccc(C)o2)csc1N` the inhibition was 51.6% (active).
With `Cc1cc(O)ccc1N/C=C1\CCCC1=O` the inhibition was 54.1% (active).
For `CC(C)COc1ccc(S(=O)(=O)n2cc(F)c(=O)[nH]c2=O)cc1`, the inhibition was 50.5% (active).
In the case of `CCOC(=O)c1c(-c2ccsc2)csc1N`, the inhibition is reported as 59.8% (active).
In the case of `CCOC(=O)c1c(-c2cccc([N+](=O)[O-])c2)csc1N`, the inhibition is reported as 50.3% (active).
